Results with a measured potency or affinity are listed apart. Active and inactive are the calls of the source. How the calls were made is not given here.

Data on 39 compounds can be found in PubChem BioAssay AID1650 (Southern Research Specialized Biocontainment Screening …, 2009).

The nature of the experiment: host cell cytotoxicity of antiviral hits, dose response, cytotoxicity control for West Nile virus antiviral project, secondary assay (AID 1650).

On to `CCN(CC)S(=O)(=O)c1ccc(NC(=O)Cn2cnc3ccccc3c2=O)cc1`, for which the compound was classed as inactive. `COc1cc(C(=O)/C=C/c2cccnc2)ccc1O`: the outcome was inactive.

Take `COc1cc(CNC(C)(C)CO)cc(Br)c1OCc1ccc(Cl)cc1Cl`: the outcome was inactive. In the case of `CCCCn1c(=N)n(CC(O)COc2ccc(C)cc2)c2ccccc21` (centres undefined), the result was inactive. On to `CC(C)c1ccc(-c2cc(C(=O)NN3CCN(C)CC3)c3ccccc3n2)cc1`, for which the result was inactive.

`CCn1nc(C)c(CN2CCc3c([nH]c4ccccc34)C2c2ccc(F)c(OC)c2)c1C` (centres undefined): the compound was classed as inactive. `CCOC(=O)C1(Cc2cccc(OC)c2)CCCN(C(=O)c2ccccc2C)C1` (centres undefined): the outcome was inactive. Under `Nc1nonc1-n1nnc(C(=O)N/N=C/c2ccc(OCc3ccccc3)cc2)c1CNc1ccccc1` stands “inactive”. Next, `CCC(C)NC(=O)/C(=C/c1ccco1)c1ccccc1` (centres undefined): “inactive”; `COC(=O)c1ccc(NC(=O)CC2C(=O)N(C)C(=S)N2Cc2ccc(S(N)(=O)=O)cc2)cc1` (centres undefined): “inactive”; `CCN1CCN(c2ncc(C(=O)Nc3cc(Cl)c(OC)cc3OC)c3ccccc23)CC1`: “inactive”. For `C=CCn1c(SCc2csc(-c3ccc(Cl)cc3)n2)nnc1-c1ccccc1OC`, the result was inactive. For `O=C(Nc1ccc(-n2ccc(C(F)(F)F)n2)cc1)Nc1cccc(Cl)c1`, the result was inactive. For the compound `CCCCCCc1c(C)nc(-n2[nH]c(C)c(CCO)c2=O)[nH]c1=O`, the result was inactive. Turning to `CCOC(=O)c1cn(CC(=O)Nc2ccc(C(C)C)cc2)nn1`, the compound was classed as inactive. `CCOC(=O)c1cnc2ccc(OC)cc2c1Nc1ccc(N2CCN(C)CC2)cc1`: the compound was classed as inactive. `C=CCn1cc(C(=O)NCCCOCC)c(=O)c2cc(S(=O)(=O)N(CC)CC)ccc21`: the compound was classed as inactive. Turning to `CCCc1nc([N+](=O)[O-])c(S(=O)(=O)c2ccccc2)n1CC(C)C`, the compound was called inactive. As for `O=C(CN1C(=O)/C(=C/c2ccc(C(F)(F)F)cc2)Sc2ccccc21)NCCCN1CCOCC1`, the result was inactive.

For the compound `Cc1ccc(S(=O)(=O)c2c(N)n(CCCN(C)C)c3nc4ccccc4nc23)cc1`, the compound was called inactive. In the case of `CC(=O)N1CCN(CC(=O)Nc2c(Cl)ccc(C)c2Cl)CC1`, the compound was classed as inactive. With `CC1CCN(CCc2nc3cc(NC(=O)COc4ccc(Cl)cc4)ccc3n2C)CC1`, the result was inactive. Consider `O=C(c1cccc(S(=O)(=O)N2CCOCC2)c1)N1CCOCC1`, for which the call was inactive.

With `O=C(CN1CCCC1)Nc1ccc(-c2nc3cc(NC(=O)CN4CCCC4)ccc3o2)cc1`, the compound was called inactive.

Regarding `CCN(CC)CCNC(=O)c1ccc(NC(=O)c2cccc(S(=O)(=O)N3c4ccccc4CC3C)c2)cc1` (centres undefined), the result was inactive. As to `CCN1CCN(C(=S)Nc2ccc3nc(N4CCN(CC)CC4)cc(C)c3c2)CC1`, the compound was classed as inactive. `Cc1ccc(Nc2nc(N)c([N+](=O)[O-])c(N3CCCC(C)C3)n2)cc1C` (centres undefined): the outcome was inactive. `COc1ccc(C(=O)CSc2nnc(-c3ccc(S(=O)(=O)N4CCOCC4)cc3)o2)cc1`: the result was inactive. Regarding `COc1ccc(C2c3c(ncn(CCCO)c3=N)Oc3ccc4ccccc4c32)cc1OC` (centres undefined), the compound was classed as inactive. Next, `Cn1cc(CN2CCCC(C(=O)Nc3cccc(-c4cc5ccccc5[nH]4)c3)C2)cn1` (centres undefined): “inactive”; `CCN1CCN(CCCNC(=O)c2cc3c(s2)-c2ccccc2OC3)CC1`: “inactive”; `CC1CCCN(CCCNC(=O)c2cc3c(s2)-c2ccccc2OC3)C1` (centres undefined): “inactive”. On to `CCOC(=O)c1[nH]c2ccccc2c1NC(=O)CC(C)(C)C`, for which the outcome was inactive. Turning to `CN1CCCC(CC2Oc3ccccc3Sc3ccccc32)C1` (centres undefined), the result was inactive. Next, `COc1ccc(OCc2cccc(C(=O)Nc3ccc(CN4CCCCC4)cc3)c2)cc1`: “inactive”; `CCCN(CC(=O)Nc1cccc(Br)c1)CC(=O)Nc1ccc(F)c(F)c1F`: “inactive”. Regarding `COc1ccc(C2c3c(ncn(CCN4CCOCC4)c3=N)Oc3ccc4ccccc4c32)cc1` (centres undefined), the compound was called inactive. Next, `Cc1cc(C)cc(OC(=O)CS(=O)c2ccc(C(F)(F)F)cc2[N+](=O)[O-])c1` (centres undefined): “inactive”; `CCCc1nc2c(c(=O)c3ccccc3n2C)c(=O)n1C1CCCCCC1`: “inactive”.
